# The supplement of paper PMC8728848
# This excerpt belongs to a sample that is enriched for the strongest signals.
# B1: PX9896A-bth-573-26-573 (Bacteroides thetaiotaomicron) (protein)
# chain: ETNNLKTKEDMYKYFGTSKSMLTHVYSYMPQGYQLFATSGGIFTEDRYSMRDCASDDGEFGAYADNIQNTNNGNWSPIKTYDDSWTLYRGIRAANSFIAEIAQVDFTRYEHDGQYTNWMKQLKYFPYEARVLRAHYFFELARRYGDIAMPLEVLTEEEANTIGKTPFSEVISFIVSECDDAANNLPDSYVNEPGAEIGRVTKGFAMAVKSKALLYAASKLHNPSMDTELWKKSAKAAIDIINTGLYSLDPQESANNLDSKEVVLMRINGDDSDFEMFNLPLRMTAGTRTSSLIPYSNYPSQNLVDAFETVNGYKVTLENTGWVCEDPAFDPQSPYENRDKRFYRAILANGMSFKDYTIETFKGGADDGIVSQGGSPTGYFLRKYIQEATSFEPGKEAVSKHHWVIYRYAETLLTYAESMVNAFNDVNYTDETYKYSALWAINEVRKNADMPLIPSMGKDEFMERLYNEWRVEFAFEDHRFWDVRRWKIADTTQRELYGVKIEKQADGTFNFYKNLYETRNWRDCMYLYPIPQSELYKNTNLNPQNTGW
# What was measured:
# Assay in all cases: glycan array binding signal (z-score within array); higher = stronger binding
# Conditions in all cases: glycan notation: IUPAC condensed, linker removed
# [1] = molecular target: Fuc(a1-2)Gal(b1-3)[Fuc(a1-4)]GlcNAc(b1-2)Man(a1-3)[Fuc(a1-2)Gal(b1-3)[Fuc(a1-4)]GlcNAc(b1-2)Man(a1-6)]Man(b1-4)GlcNAc(b1-4)[Fuc(a1-6)]GlcNAc(b1-4)[Fuc(a1-6)]GlcNAc
# Method in brief: (§1)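 The binding signal is a Z-score computed within each array. Data were drawn from 3228 arrays in the Consortium for Functional Glycomics database, restricted to those with a known protein sequence. Scores were averaged over arrays of the same protein sequence at different concentrations or buffers, and over linkers, and negative values can be taken as non-binding.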
# [2] = molecular target: Fuc(a1-2)Gal(b1-4)GlcNAc(b1-3)Gal(b1-4)GlcNAc
# Method in brief: as §1
# [3] = molecular target: Fuc(a1-2)Gal(b1-4)GlcNAc(b1-3)GalNAc
# Method in brief: as §1
# [4] = molecular target: Fuc(a1-2)[Gal(a1-3)]Gal(b1-3)GlcNAc(b1-2)Man(a1-3)[Fuc(a1-2)[Gal(a1-3)]Gal(b1-3)GlcNAc(b1-2)Man(a1-6)]Man(b1-4)GlcNAc(b1-4)GlcNAc
# Method in brief: as §1
# [5] = molecular target: Fuc(a1-2)[Gal(a1-3)]Gal(b1-4)Glc
# Method in brief: as §1
# [6] = molecular target: Fuc(a1-2)[Gal(a1-3)]Gal(b1-4)GlcNAc(b1-6)GalNAc
# Method in brief: as §1
# [7] = molecular target: Fuc(a1-2)[Gal(a1-3)]Gal(b1-4)[Fuc(a1-3)]Glc
# Method in brief: as §1
# [8] = molecular target: Fuc(a1-2)[GalNAc(a1-3)]Gal(b1-3)GalNAc(a1-3)[Fuc(a1-2)]Gal(b1-4)GlcNAc
# Method in brief: as §1
# [9] = molecular target: Fuc(a1-3)[Gal3S(b1-4)]GlcNAc
# Method in brief: as §1
# [10] = molecular target: Fuc(a1-3)[Gal3S(b1-4)]GlcNAc6S
# Method in brief: as §1
# [11] = molecular target: Fuc(a1-4)GlcNAc
# Method in brief: as §1
# [12] = molecular target: Gal(a1-3)Gal(b1-4)[Fuc(a1-3)]GlcNAc(b1-2)Man(a1-3)[Gal(a1-3)Gal(b1-4)[Fuc(a1-3)]GlcNAc(b1-2)Man(a1-6)]Man(b1-4)GlcNAc(b1-4)GlcNAc
# Method in brief: as §1
# [13] = molecular target: Gal(a1-3)[Gal(a1-4)]Gal(b1-4)GlcNAc
# Method in brief: as §1
# [14] = molecular target: Gal(b1-3)GalNAc(a1-3)[Fuc(a1-2)]Gal(b1-4)Glc
# Method in brief: as §1
# [15] = molecular target: Gal(b1-3)GalNAc(b1-4)Gal(b1-4)Glc
# Method in brief: as §1
# [16] = molecular target: Gal(b1-3)GlcNAc(b1-3)Gal(b1-4)GlcNAc(b1-2)[Gal(b1-3)GlcNAc(b1-3)Gal(b1-4)GlcNAc(b1-6)]Man(a1-6)[Gal(b1-3)GlcNAc(b1-3)Gal(b1-4)GlcNAc(b1-2)Man(a1-3)]Man(b1-4)GlcNAc(b1-4)[Fuc(a1-6)]GlcNAc
# Method in brief: as §1
# [17] = molecular target: Gal(b1-3)GlcNAc(b1-6)[Gal(b1-3)]GalNAc
# Method in brief: as §1
# [18] = molecular target: Gal(b1-4)GlcNAc(b1-2)Man(a1-3)[GlcNAc(b1-2)Man(a1-6)]Man(b1-4)GlcNAc(b1-4)GlcNAc
# Method in brief: as §1
# [19] = molecular target: Gal(b1-4)GlcNAc(b1-2)Man(a1-6)[GlcNAc(b1-2)Man(a1-3)]Man(b1-4)GlcNAc(b1-4)GlcNAc
# Method in brief: as §1
# [20] = molecular target: Gal(b1-4)GlcNAc(b1-2)[Gal(b1-4)GlcNAc(b1-6)]Man(a1-6)[GlcNAc(b1-4)][Gal(b1-4)GlcNAc(b1-2)[Gal(b1-4)GlcNAc(b1-4)]Man(a1-3)]Man(b1-4)GlcNAc(b1-4)[Fuc(a1-6)]GlcNAc
# Method in brief: as §1
# [21] = molecular target: Gal(b1-4)GlcNAc(b1-3)Gal(b1-3)GalNAc
# Method in brief: as §1
# [22] = molecular target: Gal(b1-4)GlcNAc(b1-3)Gal(b1-4)GlcNAc(b1-2)[Gal(b1-4)GlcNAc(b1-3)Gal(b1-4)GlcNAc(b1-6)]Man(a1-6)[Gal(b1-4)GlcNAc(b1-3)Gal(b1-4)GlcNAc(b1-2)Man(a1-3)]Man(b1-4)GlcNAc(b1-4)GlcNAc
# Method in brief: as §1
# [23] = molecular target: Gal(b1-4)GlcNAc(b1-3)Gal(b1-4)GlcNAc(b1-3)Gal(b1-4)GlcNAc(b1-3)Gal(b1-4)GlcNAc(b1-2)Man(a1-3)[Gal(b1-4)GlcNAc(b1-3)Gal(b1-4)GlcNAc(b1-3)Gal(b1-4)GlcNAc(b1-3)Gal(b1-4)GlcNAc(b1-2)Man(a1-6)]Man(b1-4)GlcNAc(b1-4)GlcNAc
# Method in brief: as §1
# [24] = molecular target: Gal(b1-4)GlcNAc(b1-3)Gal(b1-4)GlcNAc(b1-3)Gal(b1-4)GlcNAc(b1-3)Gal(b1-4)GlcNAc(b1-3)Gal(b1-4)GlcNAc(b1-2)Man(a1-3)[Gal(b1-4)GlcNAc(b1-3)Gal(b1-4)GlcNAc(b1-3)Gal(b1-4)GlcNAc(b1-3)Gal(b1-4)GlcNAc(b1-3)Gal(b1-4)GlcNAc(b1-2)Man(a1-6)]Man(b1-4)GlcNAc(b1-4)GlcNAc
# Method in brief: as §1
# [25] = molecular target: Gal6S(b1-3)GlcNAc6S
# Method in brief: as §1
# [26] = molecular target: GalNAc(b1-4)GlcNAc(b1-3)GalNAc(b1-4)GlcNAc
# Method in brief: as §1
# [27] = molecular target: GalNAc3S(b1-4)GlcNAc3S
# Method in brief: as §1
# [28] = molecular target: GalNAc6S(b1-4)GlcNAc
# Method in brief: as §1
# [29] = molecular target: Glc(b1-4)Glc
# Method in brief: as §1
# [30] = molecular target: GlcNAc(b1-3)Gal(b1-3)GalNAc
# Method in brief: as §1
binder,measurement,setting,value
B1,glycan array binding signal (z-score),[1],0.845
same,glycan array binding signal (z-score),[2],-0.815
same,glycan array binding signal (z-score),[3],0.126
same,glycan array binding signal (z-score),[4],5.75
same,glycan array binding signal (z-score),[5],-0.838
same,glycan array binding signal (z-score),[6],-0.304
same,glycan array binding signal (z-score),[7],-1.01
same,glycan array binding signal (z-score),[8],0.607
same,glycan array binding signal (z-score),[9],-0.437
same,glycan array binding signal (z-score),[10],8.17
same,glycan array binding signal (z-score),[11],0.243
same,glycan array binding signal (z-score),[12],2.9
same,glycan array binding signal (z-score),[13],3.79
same,glycan array binding signal (z-score),[14],-0.889
same,glycan array binding signal (z-score),[15],-0.458
same,glycan array binding signal (z-score),[16],3.52
same,glycan array binding signal (z-score),[17],0.949
same,glycan array binding signal (z-score),[18],3.74
same,glycan array binding signal (z-score),[19],4.65
same,glycan array binding signal (z-score),[20],0.323
same,glycan array binding signal (z-score),[21],-0.185
same,glycan array binding signal (z-score),[22],5.18
same,glycan array binding signal (z-score),[23],0.219
same,glycan array binding signal (z-score),[24],0.845
same,glycan array binding signal (z-score),[25],3.99
same,glycan array binding signal (z-score),[26],-0.28
same,glycan array binding signal (z-score),[27],-0.744
same,glycan array binding signal (z-score),[28],-0.663
same,glycan array binding signal (z-score),[29],0.069
same,glycan array binding signal (z-score),[30],-0.077
